MCF10A rereplic – induces DNA re-replication in MCF 10a normal breast cells; Potency, µM (highest dose often 46.1 µM), for inactives: at the top dose activity, positive = re-replication, hits mostly activators; MCF 10A DNA re-replication, Hoechst nuclear intensity, 48 h; actives 2.9% (n = 350,000); AID 624296; further: % of control where 0% means no effect; nearly all actives have a fitted effect of over 50% in size
RGS4 inhibitor – blocks human RGS4-accelerated GTP hydrolysis | P49798 | Transcreener GDP fluorescence polarization, RGS4-accelerated GTP hydrolysis | Potency, µM (doses to about 114 µM), for the others: top-dose activity change, negative = inhibition, hits mostly inhibitors | AID 504845 | actives 0.039% (n = 390,000); further: on the % scale 0 is the no-effect control and ±100 the full control effect; nearly all actives have a fitted effect of over 75% in size
Target sequence (P49798 whole entry, looked up): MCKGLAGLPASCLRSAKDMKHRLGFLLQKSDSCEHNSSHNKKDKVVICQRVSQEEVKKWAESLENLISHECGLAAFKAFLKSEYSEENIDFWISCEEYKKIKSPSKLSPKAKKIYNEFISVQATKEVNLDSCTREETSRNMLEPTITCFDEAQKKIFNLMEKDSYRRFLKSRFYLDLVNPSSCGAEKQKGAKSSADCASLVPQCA
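MLSMR compounds (23 nl, pin-transferred) preincubated 10 min at room temperature with a 500nM (2x) first reagent, then RGS4 at 900nM (2x) plus Transcreener GDP mix added; fluorescence polarization (620/688 nm) read before and after 90 min at 30 °C.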
KB-V1 MDR tox – KB-V1 MDR subline cytotoxicity; AID 1347076; KB-V1 MDR cells viability, CellTiter-Glo, 72 h; actives 3.4% (n = 400,000); Potency, µM (doses to about 46.1 µM), hits mostly cytotoxic; further: on the % scale 0 is the no-effect control and ±100 the full control effect; nearly all actives have a fitted effect of over 60% in size
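Cytotoxicity toward P-gp-expressing KB-V1 cells was determined as loss of CellTiter-Glo luminescence after 72 h at 37 degrees C. Compounds were tested in quantitative HTS format across a concentration range, with curves fitted to normalized data.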
SW480 rereplic – DNA re-replication induction in SW480 cells | Potency, µM (highest dose often 46.1 µM), inactives show top-dose re-replication activation, usual class: activators | actives 1.8% (n = 340,000) | SW480 DNA re-replication, Hoechst DNA content imaging, 48 h | AID 624297; further: % of control where 0% means no effect; nearly all actives have a fitted effect of over 55% in size
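Image-based DNA-content assay: after two days of treatment, nuclei were labelled with the DNA dye Hoechst and imaged, and hits were compounds raising the count of nuclei showing high fluorescence intensity.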
TSG101-PTAP inh – blocks PTAP/TSG101 interaction to inhibit HIV-1 budding; Q99816; Fluorescence polarization, FITC-PTAP peptide / Tsg101 binding; Potency, µM (series often up to 115 µM), inactives show at the top dose activity change, negative = inhibition, most hits filed as inhibitors; 340,000 tested, under 10 active; AID 493005; active means well fitted inhibition curve with a large enough effect in the main read-out, with a control signal flat, not every such curve was filed as active; inconclusive means small, poorly fitted or top-dose-only effect, or effect the other way, or a change in a side signal; inactive means no such curve, though single readings can be large or run the other way; further: % of control where 0% means no effect
Target sequence (Q99816 whole entry, looked up): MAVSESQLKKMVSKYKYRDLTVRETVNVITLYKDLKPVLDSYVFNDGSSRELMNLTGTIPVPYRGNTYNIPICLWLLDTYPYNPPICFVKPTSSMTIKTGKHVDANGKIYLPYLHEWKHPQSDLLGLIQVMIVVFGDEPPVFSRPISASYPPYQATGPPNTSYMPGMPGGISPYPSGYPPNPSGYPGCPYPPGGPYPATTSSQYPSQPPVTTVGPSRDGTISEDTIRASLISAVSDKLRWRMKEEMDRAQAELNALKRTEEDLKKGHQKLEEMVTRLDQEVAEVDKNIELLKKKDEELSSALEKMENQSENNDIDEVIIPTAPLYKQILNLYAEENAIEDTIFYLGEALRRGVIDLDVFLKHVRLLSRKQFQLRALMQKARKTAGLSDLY
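Steps: Tsg101 binding domain dispensed (10 uM final), compounds pinned in DMSO, FITC-labeled PTAP-motif peptide added (50 nM final); after 20 min binding at room temperature, polarization measured.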
KB-3-1 cytotox – kills parental KB-3-1 adenocarcinoma cells; KB-3-1 viability, CellTiter-Glo ATP luminescence, 72 h; Potency, µM (top dose mostly 46.1 µM), usual class: cytotoxic; actives 1.4% (n = 400,000); further: on the % scale 0 is the no-effect control and ±100 the full control effect; nearly all actives have a fitted effect of over 60% in size
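Multi-concentration cytotoxicity screen in KB-3-1 cells grown in DMEM lacking phenol red with 10% FBS. After 72 h at 37 °C with compound, ATP-dependent luminescence was recorded.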
Active calls of the source: *; i = inactive; ? = inconclusive; · = no result given; ! = not active in a repeat; [ ] = dose if it differs, or a comment. Most compounds without a hit are left out; they make up all but 6.6% or so of the library. Unless noted, the call rests on the fitted dose curve; in most records, active means well fitted curve in the direction sought with a large enough effect; inconclusive means small, poorly fitted or top-dose-only effect, or another doubt; inactive means no such curve, though single readings can be large; an effect the other way counts as inactive or inconclusive. Potency means the concentration at half of the fitted maximal effect.

SMILES	MCF10A rereplic	RGS4 inhibitor	KB-V1 MDR tox	SW480 rereplic	TSG101-PTAP inh	KB-3-1 cytotox
Oc1cccc2c(CC(O)c3c[nH]c4ccccc34)ccnc12 (centres undefined)	·	·	?	·	·	0.73µM*
COc1ccccc1N1CCN(C(=O)CSc2nc3ccccc3o2)CC1	?	-19%	21µM*	-1%	-2%	i
O=C(NCc1ccccc1Cl)C1CCN(S(=O)(=O)Cc2ccccc2)CC1	·	0%	i	·	·	i
Cc1cc(C(=O)N2CCN(c3ccc([N+](=O)[O-])cc3)CC2)c(C)o1	3.7µM*	-24%	i	4.1µM*	1%	i
O=C(/C=C/c1cn(CC(O)CN2CCCCCC2)c2ccccc12)c1ccc(Br)cc1 (centres undefined)	·	?	i	·	·	i
Cc1nc2ccccc2n1CCc1nc2c3ccccc3nc(SCc3ccccc3F)n2n1	·	-1%	i	·	·	i
CN(C1CCCCC1)S(=O)(=O)c1ccc2c(c1)c(=O)c(C(=O)N1CCN(c3ccccc3)CC1)cn2C	·	-6%	?	·	·	i
Cc1ccc(OC(C)C(=O)OCC(=O)Nc2sccc2C(N)=O)cc1 (centres undefined)	?	-53%	i	?	-1%	i
CCS(=O)(=O)Nc1ccc(-c2cc(-c3ccccc3)c3cc(C)ccc3n2)cc1	15µM*	-14%	i	?	-2%	i
CC(C)c1ccc(NC(=O)CSc2nc3ccccc3nc2N2CCCC2)cc1	?	-9%	i	-3%	0%	i
CCOC(=O)CC1(CCc2ccccc2)Oc2ccccc2O1	·	·	i	·	·	i
COc1ccc(C(=O)n2nc(-c3ccco3)nc2NCc2cccs2)cc1OC	·	-41%	i	·	·	i
C=CCc1ccccc1OCc1nc2ccc(C)cc2[nH]1	·	-4%	i	·	·	i
O=S(=O)(O)c1cc(O)c2c(O)c(N=Nc3cc(Cl)ccc3O)c(S(=O)(=O)O)cc2c1	-3%	-60%[56.9 µM]	?	22%	?	15µM*
CC(C)c1ccc(C(C)NC(=S)NC2CCCCC2)cc1 (centres undefined)	?	-10%	?	5%	0%	?
Cc1ccc(S(=O)(=O)N2CCN(c3nc(-c4cncnc4)nc4ccccc34)CC2)cc1	·	0%	·	·	·	·
CCOc1cc(CNCCN2CCOCC2)ccc1OCc1ccccc1Cl	14%	4%	i	21µM*	-4%	i
Cc1ccc(NS(=O)(=O)c2cnc(N)nc2)c(C)c1	·	9%	·	·	·	·
COc1ccc(CCNC(=O)c2ccc(CS(=O)(=O)c3ccc(Cl)cc3)o2)cc1OC	28%	9%	2.6µM*	?	-7%	i
O=C(N/N=C/c1ccccn1)c1ccc(Br)cc1	?	19%	18µM*	?	-2%	i
C=C(CCC(=O)c1ccccc1)C(=O)c1ccccc1	9.2µM*	-28%	?	?	-4%	?
O=C(CCn1c(SCC(=O)NCc2ccco2)nc2ccccc2c1=O)NCCc1ccccc1	-2%	-24%	21µM*	-7%	-3%	i
CC(C)CCNC(=O)c1ccccc1SCC(=O)NC1CCCCCCC1	12%	-42%	5.8µM*	0%	1%	i
Cc1csc(=O)n1CCC(=O)OCC(=O)c1c(N)n(CC(C)C)c(=O)n(C)c1=O	-3%	-32%	i	0%	0%	i
COc1cc2c(cc1OC)C(C)N(C(=O)Nc1ccc(F)cc1)CC2 (centres undefined)	?	-7%	12µM*	?	-2%	13µM*
SMILES	MCF10A rereplic	RGS4 inhibitor	KB-V1 MDR tox	SW480 rereplic	TSG101-PTAP inh	KB-3-1 cytotox
Nc1c(C(=O)Nc2cccc(Cl)c2Cl)sc2nc(-c3cccnc3)ccc12	5.2µM*	-36%	i	9.2µM*	4%	i
CC(=O)c1cc(-c2ccc(F)cc2)n(CC(=O)NCc2ccc(C)cc2)c1C	·	-10%	i	·	·	i
CCOC(=O)c1ccc(N(CCC2CO2)S(=O)(=O)c2ccc(C)cc2)cc1 (centres undefined)	-1%	-19%	21µM*	0%	0%	i
c1ccc(-c2noc(CSc3nnnn3C3CCCCC3)n2)cc1	3%	-10%	18µM*	-5%	-2%	i
COc1ccc(C(=O)NCCc2nc3ccccc3[nH]2)cc1	·	7%	·	·	·	·
Cc1ccccc1NC1=C/C(=N\S(=O)(=O)c2cccs2)c2ccccc2C1=O	?	-21%	7.3µM*	4.1µM*	-4%	?
CCN=c1scc(-c2ccco2)n1/N=C/c1ccc(O)cc1	23µM*	-28%	i	3%	-8%	i
C=CCN1[C@@H](C(C)C)COCCS1(=O)=O	·	·	i	·	·	i
Cc1cc2oc(=O)cc(CSc3nc(N)cc(N)n3)c2cc1C(C)C	9%	-26%	i	-1%[9.22 µM]	-2%	i
O=c1oc(C2(O)CCCCC2)cc2ccc(-c3ccc4[nH]ccc4c3)cc12	?	-6%	?	23%	·	0.82µM*
CCC(C)(C)c1ccc(Oc2ccc(N)cc2)cc1	15µM*	4%	i	18%	-3%	i
COc1ccc(-c2cc(-c3nc4ccccn4c3NCc3ccccc3)ccc2OC)cc1	5.8µM*	15%	?	16µM*	-7%	i
COc1nc(C#N)nc(N2CCCCC2)n1	·	-1%	i	·	·	?
Cc1nc2nc(-c3ccc(F)cc3)cn2nc1C	-7%	41%	i	-6%	0%	?
Cc1ccc(NC(=O)CN(c2ccccc2)S(=O)(=O)N(C)C)cc1Cl	·	-1%	12µM*	·	·	?
COc1ccc(/C=C/c2c(-c3ccc(OC)cc3)sc3ccc(N4CCOCC4)cc23)cc1	8.2µM*	-12%	i	1%	-5%	i
Cc1ccc(-c2cc(C3C4C=CCC(C)C4C(=O)N3Cc3ccccc3)ccc2F)cc1 (centres undefined)	·	7%	·	·	·	·
COc1ccc(C(=O)/C=C/c2ccc(OC)c(Cn3nnc4ccccc43)c2)cc1	16µM*	29%	?	·	-6%	i
CSc1cccc(NC(=O)CN2CCN(Cc3ccccc3C)S2(=O)=O)c1	·	-16%	i	·	·	i
CCOCCCNC(=S)NCCNc1nc2c(C)cccc2cc1C#N	?	-25%	i	?	-2%	i
CNC(=S)N/N=C/c1cccc(OCc2ccccc2F)c1	16%	-23%	?	-5%	-1%	?

Source: PubChem BioAssay (National Center for Advancing Translational Sciences (NCATS))
